Compound activity deposited in PubChem by Broad Institute.
SUMO Mot1 rescue: yeast Mot1-301 growth rescue at high temperature, primary screen, SUMOylation pathway inhibitor project, S. cerevisiae, ATP luminescence, 38.5C. S. cerevisiae Mot1-301 growth rescue; percent above DMSO median, 100 means doubled. growth rescue, % at 18.8 µM. hit rate 1% among 320,000. AID 2716, 2010;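 active = every valid replicate shows activation above 250% relative to neutral control wells; inactive = the rest, any valid replicate at or below 250%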;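 note: OY570 slx delta 5 strain wells were the positive control but not used for scaling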
CDK5 inh: inhibitors of human CDK5/p35 kinase, primary screen, biochemical, single concentration. Cyclin-dependent kinase 5 (Homo sapiens) + Cyclin-dependent kinase 5 activator 1 (Homo …. Recombinant CDK5/p35, ADP-Glo luminescence, 60 min. inhibition, % at 10 µM. hit rate 0.01% among 330,000. AID 488839, 2010;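 active = highest replicate inhibition of at least 50% and at least 75% of replicates reaching 50%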;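 note: plate controls were DMSO neutral control for no effect and GW8510 at 10 µM for full effect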
NSD2 inh: NSD2 histone methyltransferase inhibitors, primary screen, biochemical, AlphaScreen, single concentration, set 2. Histone-lysine N-methyltransferase NSD2 (Homo sapiens), O96028. inhibition, % at 12.5 µM. NSD2 peptide methylation, 120 min. hit rate 0.54% among 310,000; in the data active = inhibition above about 50%
Casp6 inh: human caspase-6 inhibitors, primary screen, biochemical, VEID-R110 fluorescence, single point, set 2 | P55212 | purified caspase-6, Z-VEID-R110 cleavage fluorescence | inhibition, % at 12.5 µM | hit rate 0.53% among 350,000 | AID 686996, 2013;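 active = mean inhibition across replicates at least about 35%, with every replicate also reaching that limit, limit read from the data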;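 note: 0% = median of neutral control wells and 100% = no fluorescence left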
Target sequence (P55212 24-179 limits assumed): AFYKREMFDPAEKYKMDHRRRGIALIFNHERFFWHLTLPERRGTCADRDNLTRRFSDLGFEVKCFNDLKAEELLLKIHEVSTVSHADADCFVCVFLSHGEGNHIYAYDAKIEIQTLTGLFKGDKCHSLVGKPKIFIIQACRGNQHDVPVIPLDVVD
Target sequence (P55212 194-293 limits assumed): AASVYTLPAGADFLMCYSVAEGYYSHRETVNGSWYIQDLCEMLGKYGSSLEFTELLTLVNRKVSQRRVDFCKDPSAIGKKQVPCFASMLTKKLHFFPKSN
Glyco luc inh: increase of ERlucT glycosylation luciferase signal, primary screen, N-linked glycosylation inhibitor project, D54 ERlucT cells, luminescence, set 2 | hit rate 0.23% among 360,000 | D54 ERlucT glycosylation luciferase reporter, 24 h; percent of 100 nM tunicamycin response | reporter increase, % at 12.5 µM | AID 588692, 2011;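 active = mean luciferase reporter signal, scaled so untreated is 0 and the glycosylation-blocking control 100, at or above a set limit in every replicate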;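 note: luciferase carries N-glycosylation sites so blocking glycosylation raises the light; 0% = median of neutral control wells and 100% = median of 100 nM tunicamycin wells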
ALR H2O2 inh: inhibitors of human ALR sulfhydryl oxidase, primary screen, biochemical, H2O2 detection, HRP-luminol luminescence, single point | purified ALR, DTT oxidation | hit rate 3.8% among 290,000 | AID 485317, 2010 | inhibition, % (no concentration beside the values) | FAD-linked sulfhydryl oxidase ALR (Homo sapiens), P55789;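 active = mean replicate inhibition above about 79%, with every replicate also reaching it, limit read from the data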
Target sequence (P55789 whole entry, looked up): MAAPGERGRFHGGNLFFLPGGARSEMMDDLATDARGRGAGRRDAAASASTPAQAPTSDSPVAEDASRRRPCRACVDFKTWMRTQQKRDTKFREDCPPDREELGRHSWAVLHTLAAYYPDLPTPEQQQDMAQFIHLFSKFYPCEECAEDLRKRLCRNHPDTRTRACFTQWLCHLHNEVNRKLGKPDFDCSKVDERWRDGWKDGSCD
Active calls of the source: *; ? = inconclusive; . = no result given. This is a sample that favours compounds with a hit; in the whole collection about 3.9% have one here.

SMILES	SUMO Mot1 rescue	CDK5 inh	NSD2 inh	Casp6 inh	Glyco luc inh	ALR H2O2 inh
CCOc1ccccc1NC(=S)N1CCN(c2ccc(O)cc2)CC1	7	0	2	4	-1	99*
CO[C@H]1CN(C)C(=O)c2cc(NC(=O)c3ccc(F)cc3)ccc2OC[C@H](C)N(C(C)=O)C[C@@H]1C	.	.	.	-3	.	.
Cc1ccc(NC2CCCN(C(=O)c3ccc4nccnc4c3)C2)cc1C (stereo unspecified)	-7	-1	0	10	1	98*
O=C(NCC(=O)N1CCN(c2ccccc2O)CC1)c1cccs1	60	1	11	1	2	99*
CN(C)CCCSc1nc2ccccc2s1	.	0	19	-51	-1	99*
Brc1ccccc1-c1nnc(SCc2nc3ccccc3s2)o1	-8	1	-2	5	-5	96*
O=C(CCCn1c(SCC(=O)c2ccc(O)c(O)c2)nc2ccccc2c1=O)NCC1CCCO1 (stereo unspecified)	-30	-2	25	.	-2	99*
Cc1ccc(Nc2ncnc3sccc23)c(C)c1	5	1	-2	99*	-5	9
O=C(Nc1cccc(Cl)c1)N1C[C@@H]2[C@H](c3ccccc31)[C@@H](CO)N2C(=O)C1CCCC1	.	.	.	3	.	.
CCCCCC(=O)N/N=C/c1cc(Br)c(O)c(OC)c1	-28	1	-4	3	1	99*
Cn1cnnc1SCC(=O)Nc1ccc(N2CCCCC2)cc1	2	-2	-13	-7	0	99*
CCn1cc(C(c2ccccc2)C(C(C)=O)[N+](=O)[O-])c2ccccc21 (stereo unspecified)	-25	-1	1	13	-6	-3
Cc1ccc(/C=C2\SC(=S)N(/N=C/c3cc([N+](=O)[O-])ccc3O)C2=O)o1	-5	0	.	.	-1	98*
COc1ccc(-c2nc(CS(=O)CC(=O)NC3CCCCC3)c(C)o2)cc1 (stereo unspecified)	-1	2	-4	1	0	66
COc1cc(/C=C/C(=O)CC(=O)/C=C/c2ccc(O)c(OC)c2)ccc1O	210	2	.	9	11	35
CN(C)c1ccc(Nc2nc(-c3cccnc3)cs2)cc1	-16	0	0	.	-12	95*
C[C@@H]1CN([C@H](C)CO)C(=O)CCCn2cc(nn2)CO[C@H]1CN(C)Cc1cccnc1	.	.	.	2	.	.
CN1C(=O)/C(=C/c2ccc(O)c([N+](=O)[O-])c2)NC1=S	-4	-3	-2	-1	1	46
NCC[C@@H]1CC[C@@H](NC(=O)C2CCC2)[C@H](CO)O1	.	.	.	-2	.	.
COc1ccc(CN(C)C[C@H]2Oc3ccc(NS(=O)(=O)c4ccc(C)cc4)cc3C(=O)N([C@H](C)CO)C[C@@H]2C)cc1	.	.	.	0	.	.
Cc1cccc(-c2ccc([C@H]3[C@@H](CO)N4C(=O)CN(C(=O)c5cccnc5)C[C@H]34)cc2)c1	.	.	.	4	.	.
CCOC(=O)N1CCN(C(=O)c2ccc(CS(=O)Cc3ccccc3Cl)o2)CC1 (stereo unspecified)	5	0	1	-1	0	?
O=C(N/N=C/c1ccc(OC(=O)c2ccccc2)c([N+](=O)[O-])c1)c1ccc(O)cc1	14	0	2	.	-1	94*
COc1cc(/C=N/Nc2ccnc(=O)[nH]2)ccc1O	-7	3	7	-1	0	98*
COc1ccc(OC)c(C(c2c(C)[nH][nH]c2=O)c2c(C)[nH][nH]c2=O)c1	-3	0	0	5	0	-16
SMILES	SUMO Mot1 rescue	CDK5 inh	NSD2 inh	Casp6 inh	Glyco luc inh	ALR H2O2 inh
COC(=O)Cc1c(C)c2ccc(OC(=O)c3ccccc3)cc2oc1=O	-12	1	-4	.	2	98*
O=C(NCCNC(=O)c1ccccn1)c1ccccc1	253	-1	-2	-3	1	95*
C[C@@H]1CCCCO[C@H](CN(C)C(=O)Nc2ccc(C(F)(F)F)cc2)[C@H](C)CN([C@H](C)CO)C(=O)c2cc(NS(=O)(=O)c3cccs3)ccc2O1	.	.	.	1	.	.
C[C@@H](C(=O)Nc1ccc(SC(F)F)cc1)N1C(=O)C2CCCCC2C1=O (stereo partly specified)	-9	-1	-3	-3	0	90*
O=C(N/N=C/C(Br)=C\c1ccccc1)c1cccs1	299*	.	-1	2	-2	-9
CC(C)NC(=O)Nc1ccc2c(c1)C(=O)N([C@@H](C)CO)C[C@@H](C)[C@@H](CN(C)Cc1ccc(Oc3ccccc3)cc1)O2	.	.	.	-2	.	.
CC(C)=C1C(=O)NN(c2ccc(F)c(Cl)c2)C1=O	120	-6	4	68*	2	94*
CC(C)c1cc(C(=O)N2CCCC(Nc3ccc(F)cc3)C2)n[nH]1 (stereo unspecified)	-13	0	-2	3	0	99*
CCC(=O)N1C[C@@H]2[C@H](c3ccccc31)[C@H](CO)N2C(=O)Nc1ccccc1F	.	.	.	-2	.	.
CCOC(=O)/C(=C\c1cccc(O)c1)c1nc2sc(C)c(C)c2c(=O)[nH]1	-11	2	41	9	?	98*
Cc1ccccc1N1CCN(C2CCCN(C(=O)CCC(F)(F)F)C2)CC1 (stereo unspecified)	-2	1	-1	2	0	10
CN(C)C(=O)C[C@H]1CC[C@H]2[C@@H](COC[C@@H](O)CN2CC2CCCCC2)O1	.	.	.	2	.	.
C[C@H](CO)N1C[C@H](C)[C@@H](CN(C)S(=O)(=O)c2cccs2)Oc2c(NC(=O)c3cnccn3)cccc2C1=O	.	.	.	-1	.	.
O=C1N=C(N2CCCCC2)S/C1=C\c1ccc(Br)cc1	-25	-1	-3	35	11	-2
Cc1ccc(NC(=O)COC(=O)c2ccc([N+](=O)[O-])s2)c(C)c1	12	1	0	1	1	-18
COc1ccc(N2CCN(CCCn3c(=S)[nH]c4ccccc4c3=O)CC2)cc1	156	-1	4	-3	-9	95*
CCC(=O)N1CC2(CN(Cc3ccncc3)C2)c2c(n(C)c3cc(OC)ccc23)[C@H]1CO	.	.	.	-1	.	.
Cc1cc2c(N3CCCCC3C)ncnc2s1 (stereo unspecified)	14	-1	3	.	-5	97*
COCC(=O)N1CC(=O)N2[C@H](CO)[C@@H](c3ccc(C#CC(C)C)cc3)[C@H]2C1	.	.	.	0	.	.
C[C@@H]1CN([C@H](C)CO)S(=O)(=O)c2ccc(-c3ccncc3)cc2O[C@@H]1CN(C)C	.	.	.	-2	.	.
COc1ccc(C#Cc2ccc3c(c2)O[C@@H](CN(C)C(C)=O)[C@H](C)CN([C@@H](C)CO)S3(=O)=O)cc1	.	.	.	2	.	.
